What is called inhibition is the drop in the measured response relative to a control, in per cent.

Molecules are shown by their SMILES.

From ChEMBL document CHEMBL3433997, “St. Jude Leishmania screening dataset” (2016) come the findings set out here.

This experiment deals with Glucose transporter (Leishmania mexicana) (UniProt O61059). The experiment can be described thus: ST_JUDE_LEISH: Cytotoxicity at 2uM final concentration against transgenic Leishmania Mexicana promastigotes LmGT2 that are glucose transport deficient and complemented with the L. Mexicana glucose transporter 2. Activity is measured by DNA content using SYBR green in vitro. The class given is functional.
For the molecule `COc1cc(NC(=O)c2c(-c3c(F)cccc3Cl)noc2C)c(OC)cc1Cl`, the inhibition was -4.01%.

For the molecule `CC(=O)Nc1ccc(CN2CCC(NC(=O)c3ccc(-c4cccc(OC(C)C)c4)s3)CC2)cc1`, the inhibition is 7.43%.

`COc1ccc(Br)cc1/C=C/C(=O)Nc1ccc(C2CCN(C)CC2)cc1`: the inhibition turned out to be 4.19%.

With `CCc1ccc(Cc2cnc3nc(N)nc(N)c3c2C)cc1CC`, the inhibition is 0.12%.

As for `CC1CCCN(Cc2cc(Cl)cc(Cl)c2O)C1` (stereo not given), the inhibition is -1.76%.

Regarding `CCCCN(CCCC)CCCN(CCCN(CCCC)CCCC)c1cc(C)nc(Nc2ccc(Cl)cc2)n1`, the inhibition stood at 0.44%.

For the molecule `OCCOCn1cnc2cnc(N[C@H]3OC[C@H](O)[C@@H](O)[C@@H]3O)nc21`, the inhibition worked out at 1.69%.

With `NC1=NC(c2ccccc2)(c2ccccc2)C(=O)N1Cc1ccccc1Br`, the inhibition was found to be 6.62%.

Take `CCC(CC)C(CC(=O)NC(C)(C)CCc1ccccc1OC)Nc1ccc(C#N)c2ccccc12` (stereo not given): the inhibition is 3.55%.

On to `CCOC(=O)c1cnc2c(C(F)(F)F)cccc2c1Nc1ccc(O)cc1`, for which the inhibition came to 9.59%.

For `CN(C)CC(O)COc1ccc(Nc2ncc([N+](=O)[O-])c(Nc3ccccc3O)n2)cc1` (stereo not given), the inhibition is 1.45%.

For the molecule `CN(C)Cc1ccc2nc(-c3cccc(Cc4cc(Cl)ccc4OCc4ccc(Cl)cc4F)n3)[nH]c2c1`, the inhibition is -1.22%.

Take `Oc1ccc(Nc2nc(NCc3ccco3)c3ccccc3n2)cc1`: the inhibition was 10.9%.

Take `CCCCCCCCc1c(C)nc(C)c(Br)c1O`: the inhibition was -0.12%.

On to `N=C(N)NCCCN(Cc1ccccc1)c1ccc(Cl)cc1`, for which the inhibition came out at 4.83%.

As to `CNC(=O)c1cc(F)c(F)cc1Nc1nc(Nc2cccc(CS(C)(=O)=O)c2)ncc1Cl`, the inhibition worked out at 2.49%.

With `COc1cc(C(=O)Nc2ccc3nc(N4CCN(C)CC4)cc(C)c3c2)cc(OC)c1OC`, the inhibition was -0.52%.

For the molecule `O=S(=O)(Nc1ccc(CCN2CCC(N3CCCCC3)CC2)cc1)c1ccccc1C(F)(F)F`, the inhibition was found to be 11.3%.

In the case of `O=C(c1ccccc1)N1COCC(CCN2CCC(N3CCCC3)CC2)(c2ccc(Cl)c(Cl)c2)C1` (stereo not given), the inhibition turned out to be 2.59%.

For `Nc1ncc(-c2cccc(F)c2)cc1-c1nc2cc(F)ccc2[nH]1`, the inhibition was found to be 6.56%.

As for `CCCCCCCCOc1c(OCC)cc(Cc2cnc(N)nc2N)cc1OCC`, the inhibition is 2.94%.

On to `COc1ccc2nccc([C@@H](O)CN3CCC(NCc4cc5cccc(OC)c5o4)CC3)c2c1`, for which the inhibition was -0.75%.

As for `Cc1ccc(O)c(-c2cc(C(=O)Nc3ccc(S(=O)(=O)N4CCCCC4)cc3)[nH]n2)c1`, the inhibition was 1.19%.

Take `CCCC(=O)Nc1ccc(OCCCCN(Cc2ccccc2C(F)(F)F)c2ccc(C(F)(F)F)c(C#N)c2)cc1`: the inhibition came out at 5.58%.

With `CCOc1ccc(C(=O)Nc2cc(Br)c3c(c2)CNCC3)cc1C(F)(F)F`, the inhibition was -2.48%.

`COc1cccc(C(=O)Nc2ccc(Nc3nc(C)cc(N(C)C)n3)cc2)c1OC`: the inhibition worked out at 1%.

As for `CSC1=NC(=Nc2c(C)cccc2C)C2(CCCCC2)N1c1ccccc1Cl`, the inhibition was -2.07%.

With `O=C(Cc1ccsc1)NCC(c1ccccc1Cl)c1c[nH]c2ccccc12` (stereo not given), the inhibition is 4.67%.

Regarding `CS(=O)(=O)NCCCNCc1ccc(-c2cccc(-c3nc4cc(C(F)(F)F)ccc4[nH]3)c2)cc1`, the inhibition was 5.43%.

As for `COc1cccc(C2CCN(CCCCNC(=O)c3ccc(NC(=O)c4ccc(Cl)cc4)cc3)CC2)c1`, the inhibition is 3.37%.

For the molecule `N#Cc1ccc(CCNc2nccc(-c3cccc(CN4CCNCC4)c3)n2)cc1`, the inhibition worked out at 6.7%.

In the case of `COc1ccc2nccc([C@@H](O)CN3CCC(NC(=O)C(=O)c4c[nH]c5c(C)cccc45)CC3)c2c1`, the inhibition amounted to 0.45%.

`CC1(C)CC2CC(C)(CN2C(=O)c2cc(C(C)(C)C)nn2Cc2ccccc2)C1` (stereo not given): the inhibition was found to be 5.94%.

As for `CCCN1CCN(Cc2ccc(-c3ccc(-c4nc5ccccc5[nH]4)s3)cc2)CC1`, the inhibition amounted to 1.19%.

As to `CC(C)(C)CCN1CCC(NC(=O)c2ccc(-c3cccc(C(F)(F)F)c3)s2)CC1`, the inhibition was found to be 3.83%.

Consider `CC(C)CNCc1cccc(-c2ccc(CN(CCCN3CCN(C)CC3)C(=O)CCC3CCCC3)cc2)c1`, for which the inhibition was 9.11%.

Regarding `CCCN1CCN(CCNC(=O)c2cccc(Nc3nccc(Nc4ccc(Oc5ccccc5)cc4)n3)c2)CC1`, the inhibition was found to be 1.04%.

Take `Cn1c(NC(=O)CCCCCNC(=O)c2ccc(O)c(-c3ccc(Cl)c(Cl)c3)c2)nc2ccccc21`: the inhibition was 2%.

`CCCN(CCC)S(=O)(=O)c1ccc(C(=O)N2CCC(C(=O)OCC)CC2)cc1`: the inhibition was determined as 5.48%.

On to `CN(C)c1cccc2c1nc(-c1ccco1)n2CCNCc1ccccc1`, for which the inhibition is -0.13%.
